The record followed here is PubChem BioAssay AID588726 (The Scripps Research Institute Molecular Screening Center, 2011).

Out of some 360,000 compounds screened, about 8,200 (2.3%) were called active. The full list was thinned out, with actives kept by preference. A number with no mark means an inactive call. No stated cut-off is given here; in the data, active means inhibition above about 27%; inactive means the rest.

Sequence of Fructose-bisphosphate aldolase (Mycobacterium tuberculosis (strain ATCC 25618 / H37Rv)) (P9WQA3 whole entry, looked up): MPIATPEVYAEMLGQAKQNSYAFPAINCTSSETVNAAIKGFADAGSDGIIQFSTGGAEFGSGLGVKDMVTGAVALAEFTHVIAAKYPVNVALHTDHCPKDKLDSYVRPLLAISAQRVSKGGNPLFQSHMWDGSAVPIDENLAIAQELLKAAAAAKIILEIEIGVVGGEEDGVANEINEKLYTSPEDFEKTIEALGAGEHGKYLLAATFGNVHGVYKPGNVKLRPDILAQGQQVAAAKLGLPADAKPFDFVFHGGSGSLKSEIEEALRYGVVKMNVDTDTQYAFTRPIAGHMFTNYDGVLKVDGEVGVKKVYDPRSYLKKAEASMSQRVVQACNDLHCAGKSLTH

This experiment addresses Fructose-bisphosphate aldolase (Mycobacterium tuberculosis (strain ATCC 25618 / H37Rv)) (UniProt P9WQA3). In words: M. tuberculosis aldolase activity blockers – biochemical, fluorescence, strain H37Rv, primary screen (AID 588726).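 Further: 0% = vehicle and 100% = reference inhibitor.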 The settings on record: purified M. tuberculosis FBA, fluorescence read-out, at 1 µM, active compounds read high.
On to `Cc1nc(=O)c(-c2ccccc2)c(C)n1-c1ccc(Br)cc1`, for which the inhibition was 2.14%.

Regarding `CC(=O)c1cnn(-c2cc(Oc3ccc(F)cc3)ncn2)c1C`, the inhibition is 2.98%. Under `COc1cc(-c2nnc(NC(=O)CS(=O)(=O)c3ccc(Cl)cc3)o2)cc(OC)c1OC` stands -1.58%; under `CCCCC(=O)NNC(=S)NC(=O)C(c1ccccc1)c1ccccc1`, 6.76%; under `CCC(=O)c1ccc(OCC(=O)OCC(=O)N2CCc3ccccc3C2)cc1`, 6.24%. The figure for `COC(=O)c1ccccc1NC(=O)CN(Cc1ccccc1)S(C)(=O)=O` is 5.21%; for `COc1ccc(-c2c(C(C)=O)c(C)nc3sc4c(=O)n(-c5ccc(C)cc5)nnc4c23)cc1` it is 3.94%; for `Nc1c(-c2ccc(F)cc2)cnc2ncnn12` it is 1.26%. In the case of `COC(=O)c1ccccc1NC(=O)C1CC(=O)N(c2ccc(OC)cc2)C1` (stereo unspecified), the inhibition is 2.12%.

Take `O=C(Nc1nccs1)C1CCCN1S(=O)(=O)c1cccc2cccnc12` (stereo unspecified): the inhibition was -1.37%. Under `COC(=O)c1c(C)c(C)nc(N)c1C#N` stands 82.5% (active); under `O=C(NC1CCCC1)C1CC(=O)N(c2ccc(F)cc2)C1` (stereo unspecified), -3.06%; under `CCC(C)N(C(=O)CSc1ncnc2c1cnn2-c1ccccc1)C1CCS(=O)(=O)C1` (stereo unspecified), -2.78%. Under `COc1cccc(NC(=O)C2(C)CCN2Cc2ccccc2Cl)c1` (stereo unspecified) stands 3.88%; under `COCc1cc(=O)[nH]c2cc(NC(=O)C(F)(F)F)c(C)cc12`, 31.5% (active); under `Cc1ccc(-c2nn(-c3cccc(F)c3)cc2CNCCc2ccncc2)o1`, 3.67%. Under `S=c1[nH]nc(Nc2ccccc2)s1` stands 3.65%; under `COC(=O)c1cc2n(n1)CCCNC2=O`, 3.15%.

On to `O=c1cc(CN2CCCCCCC2)c2c(ccc3ccccc32)o1`, for which the inhibition was 17%.

With `COc1ccc(C(C)C)cc1S(=O)(=O)Nc1ncn[nH]1`, the inhibition was -1.62%. The figure for `Brc1ccc(C2=CC(c3ccco3)n3ncnc3N2)cc1` (stereo unspecified) is 31.5% (active); for `O=c1[nH]cnc(O)c1C(c1ccc(F)cc1)c1c(O)nc[nH]c1=O` it is 1.39%. Under `CCCSc1nc(NCc2ccco2)c2c3c(sc2n1)COC(C)(CC)C3` (stereo unspecified) stands 2.94%; under `CC12CCC(C(=O)N(CCC#N)CCC#N)(CC1=O)C2(C)C` (stereo unspecified), 1.36%. The figure for `CN(Cc1ccccc1Cl)C(=O)C1CCC(=O)N(CCc2cccc(F)c2)C1` (stereo unspecified) is -0.04%. For `O=C(Cn1nnc(-c2ccc3c(c2)OCO3)n1)NCc1ccco1`, the inhibition is 1.83%.

With `Cc1nc(NCc2ccccc2)c(C(N)=O)c2c1COC(C)(C)C2`, the inhibition was 22.3%. As for `CC(C)=CCN1CCN(Cc2ccc(Oc3ncccn3)cc2)CC1CCO` (stereo unspecified), the inhibition was 0.18%. The figure for `CCOc1ccccc1N(CC(=O)NC1CCCCC1)C(=O)CCCC(=O)Nc1ccccn1` is -0.58%; for `O=C(NCc1ccco1)c1sc2cccc(F)c2c1Cl` it is 5.05%; for `CCNc1nc(Oc2ccc(C(=O)OC)cc2)nc(N2CCOCC2)n1` it is 0.39%. For `CCC(O)C1CCN(Cc2cn(-c3ccc(OC)cc3)nc2-c2cccc(F)c2)CC1` (stereo unspecified), the inhibition is 23.7%. Under `Cc1ccc(-c2nc3ccccc3[nH]c2=O)cc1` stands 76.5% (active). The figure for `O=C1CC2(CCCC2)Oc2ccc(Cl)cc21` is 2.17%.

Consider `CCCCc1nc(NCCN)c(C#N)c2c1CSC(C)(C)C2`, for which the inhibition was 5.12%. The figure for `NC(=O)COc1ccc2c3c(c(=O)oc2c1)CCCCC3` is 114% (active). Under `Cc1nn(C)c(C)c1S(=O)(=O)N1CCc2ccccc21` stands 6.1%. The figure for `Cc1c(C)c2ccc(OCC(=O)N3CCN(c4cccc(Cl)c4)CC3)cc2oc1=O` is 6.95%; for `CN(CCc1ccccn1)C(=O)c1ccc(OC2CCN(Cc3ccccn3)CC2)cc1` it is 3.08%; for `O=C1N=C(N2CCOCC2)CS1` it is -1.54%. For the compound `CC(C)COP(=O)(c1ccc(N(C)C)cc1)C(Nc1ccccc1)c1cccnc1` (stereo unspecified), the inhibition is 6.04%. As to `O=C(CNC(=O)c1ccccc1)NCC(=O)OCc1ccc(Cl)cc1`, the inhibition is 0.34%. With `CCOc1c2ccc(C(=O)NCc3ccc(OC(F)(F)F)cc3)cc2nn1C`, the inhibition is 44% (active). Under `CCCc1c(C)nc2scc(-c3ccc(Cl)cc3)n2c1=O` stands 0.91%.

`CC1CCc2c(c3ccccc3[nH]c2=O)O1` (stereo unspecified): the inhibition is -0.34%. In the case of `COc1ccc(CC(NC(C)=O)C(=O)N2CCN(C(=O)Nc3cccc(Cl)c3)CC2)cc1OC` (stereo unspecified), the inhibition was 1.24%. The figure for `CO[C@H]1[C@@H]2C=CO[C@@H](O[C@H]3O[C@@H](CO)[C@H](O)[C@@H](O)[C@@H]3O)[C@@H]2[C@@]2(CO)O[C@@H]12` is 2.4%; for `CCN(CC(=O)Nc1c(F)cccc1F)C(=O)c1ccc(-c2ccccc2)cc1` it is 1%. Consider `CC(=O)NC12CC3CC(C1)CC(C(=O)N1CCN(S(=O)(=O)c4cccs4)CC1)(C3)C2`, for which the inhibition is -0.81%. Under `COc1ccc(OC)c(NC(=O)CN(Cc2ccc(Cl)cc2)S(C)(=O)=O)c1` stands -0.32%; under `COc1cccc(N2CC(NC(=O)c3ccc4ccccc4c3)CC2=O)c1` (stereo unspecified), 1.83%. Consider `CCC(=O)Nc1ccc2nc(C)n(Cc3ccccc3Cl)c(=O)c2c1`, for which the inhibition was -0.06%. Under `CC(Oc1ccc(F)cc1)C(=O)N1CCN(c2ncccn2)CC1` (stereo unspecified) stands 1.68%; under `COC(=O)[C@]1(Cc2ccccc2)N[C@H](CN(C)S(=O)(=O)c2ccc(OC(F)(F)F)cc2)[C@@H]2C(=O)N(C)C(=O)[C@@H]21`, 0.06%.

Regarding `O=[N+]([O-])c1cnc2ccc3ccccc3c2c1`, the inhibition was 1.36%.

On to `CCN(CC(=O)Nc1c(F)cccc1F)C(=O)c1cnc(C)cn1`, for which the inhibition is 2.56%. Take `COc1ccc(-c2cc(C)nc3nc(N)nn23)cc1`: the inhibition was 124% (active). The figure for `C#CCSc1nnc(-c2sc3ccccc3c2Cl)o1` is 4.19%; for `O=C1OCCN1C(=O)[C@H]1[C@H](c2ccccc2)C(c2ccc(F)cc2)=NN1c1ccccc1` it is 11%; for `CC1CN(c2cc(=O)n(Cc3ccc(F)cc3)c(=O)[nH]2)CC(C)O1` (stereo unspecified) it is -1.34%.

Take `CCOC(=O)C1CCN(C(=O)Cc2c(C(=O)O)[nH]c3ccccc23)CC1`: the inhibition is 3.52%. In the case of `O=C(CSc1nc(-c2ccccc2)cs1)Nc1cccc([N+](=O)[O-])c1`, the inhibition is 0.01%. The figure for `COc1ccc2c(c1)c(=Cc1ccc(N(C)C)cc1)c1cc(-c3ccccc3)[n+](C)n12` is -16.1%; for `CC1(C(=O)NCC2CCOCC2)Cc2c(-c3cccc(C(N)=O)c3)ccnc2O1` (stereo unspecified) it is -0.46%. Under `COc1cccc(NC(=O)c2cc(S(=O)(=O)N3CCc4ccccc43)cn2C)c1` stands -0.54%; under `Cc1cc(N=Nc2ccc3ccccc3c2)ccc1O`, -3.13%. The figure for `CN(C)C(=O)c1cccn(Cc2cccc(C(F)(F)F)c2)c1=O` is 0.45%.

Regarding `O=S(=O)(c1ccc(Br)cc1)n1ccc2ccccc21`, the inhibition is -4.37%. The figure for `COc1ccc(C(=O)Nc2ccc(C(=O)NCC3CCCO3)cc2)c(OC)c1OC` (stereo unspecified) is -1.55%. Regarding `Cc1ccc(-c2nnc(-n3nnc4ccccc43)c3ccccc23)cc1`, the inhibition is -0.52%.

As to `COCCNC(=O)c1ccccc1-c1nc(-c2ccccc2Cl)no1`, the inhibition was 0.39%.

Turning to `O=c1[nH]oc(O)c1-c1ncc(C(F)(F)F)cc1Cl`, the inhibition was 0.86%. The figure for `COc1ccc(NC(=O)C2(C)Cc3c(-c4cccc(NC(C)=O)c4)ccnc3O2)cc1` (stereo unspecified) is 5.4%; for `COCCNc1cc(-c2ccccc2)nc2cc(-c3cccc(F)c3)nn12` it is 50.2% (active). As for `CCOc1ccc(C(=O)NC(=S)Nc2ccc(N3CCOCC3)c(Cl)c2)cc1[N+](=O)[O-]`, the inhibition is 11%. Under `CN1CCn2cnc(C(=O)NCC(=O)OC(C)(C)C)c2C1=O` stands -1.37%; under `Cc1ccc(NC(=O)C(CC(=O)O)C2CCCO2)c(C)c1` (stereo unspecified), 2.55%; under `COc1cc(C(=O)OC2CCOC2=O)c([N+](=O)[O-])cc1OC` (stereo unspecified), 1.88%. Under `O=C(O)C1CCC(CNS(=O)(=O)c2ccc(Br)cc2)CC1` (stereo unspecified) stands 0.74%; under `COc1cc2c(cc1O)C(SC)=NC(C)(C)C2`, 0.86%. Under `Cc1cc(OC(C)C(=O)NC2CC(C)(C)NC(C)(C)C2)c2c(C)cc(=O)oc2c1` (stereo unspecified) stands 154% (active). Take `O=C1C2N=NN(CC(=O)N3N=C(c4cccc5ccccc45)CC3c3ccccc3)C2C(=O)N1c1ccccc1` (stereo unspecified): the inhibition was 11.2%. For `O=C(CSc1nnc(-c2ccccc2O)o1)NC1CCCCC1`, the inhibition was 0.67%. Take `CCCC1OC23CCCCC2C(C#N)(C#N)C1(C#N)C(=N)O3` (stereo unspecified): the inhibition was 48.2% (active). Consider `Cc1c(CCC(=O)N[C@@H](CC(C)C)C(=O)O)c(=O)oc2c(C)c3oc4c(c3cc12)CCCC4`, for which the inhibition was 13.8%. Regarding `CCCCNC(=O)c1ccccc1NC(=O)C1=C(C)OCCS1`, the inhibition is 1.28%. Take `O=C1NC2(CCCCC2)N=C1c1ccccc1`: the inhibition was 1.74%. Under `COc1ccc(-c2[nH]ncc2CN(C)Cc2cc(C)[nH]n2)c(F)c1` stands -3.53%. The figure for `O=C(Cc1coc2ccc3ccccc3c12)NCc1cccs1` is 0.72%; for `CCOC(=O)c1sc(/N=C/Nc2nc(C)c(C(=O)OCC)s2)nc1C` it is 2.19%; for `Cc1cc(C)cc(NC(=O)CSc2ccccc2)c1` it is 70.8% (active). Under `Cc1ccccc1Nc1c(-c2ccccc2)nc2ncccn12` stands 2.19%; under `CCOCCCNC(=O)c1cc2c(=O)n3ccccc3nc2s1`, 184% (active).

With `CCc1cc(=O)oc2cc(OCC(=O)N3CCCc4ccccc43)ccc12`, the inhibition was 5.17%. For the compound `CN(C)CCCn1c(N)c(C#N)c2nc(C#N)c(C#N)nc21`, the inhibition is 61.1% (active). As to `COC(=O)COc1ccc2c(=O)c(Oc3ccccc3Br)coc2c1`, the inhibition was -0.49%.

Usually inhibition stands for the change of the read-out against control, counted positive when it falls.
